# In PubChem BioAssay AID602449 (Sanford-Burnham Center for Chemical Genomics, 2012):
# The campaign covered roughly 360,000 compounds. About 5,000 (1.4%) were called active. This is one part of a sample in which actives are shown more often than they occur.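 How the source made its calls: active means inhibition of 50% or more, scaled per plate between neutral and stimulator controls; inactive means the rest.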
# Assay: mitochondrial permeability transition pore inhibitors, primary screen, biochemical, isolated mouse mitochondria, absorbance (AID 602449);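 further: 0% = DMSO wells given calcium and 100% = 1 mM EGTA wells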
# Settings: Ca2+ swelling absorbance, 30 min, at 10 µM, active compounds read high
row,Compound,inhibition
1,CC(=O)Nc1cc(-c2ccc(N3CCN(C)CC3)cc2)cn2c(-c3cccc(C(=O)N(C)C)c3)cnc12,0.5% (inactive)
2,COC(=O)c1sccc1NS(=O)(=O)c1ccc(F)cc1F,1.6% (inactive)
3,O=S(=O)(CCc1nc2ccccc2o1)c1ccc(Cl)cc1,-1.2% (inactive)
4,Clc1ccccc1Nc1nc(NCc2cccs2)nc2ccsc12,3% (inactive)
5,O=C(Nc1cc(S(=O)(=O)N2CCCCC2)ccc1Cl)C1COc2ccccc2O1 (centres undefined),-0.4% (inactive)
6,CCCCN1C(=O)C(=O)N(CC(=O)Nc2cccc(C(C)=O)c2)C1=O,0.4% (inactive)
7,COCc1nnc(NC(=O)CS(=O)(=O)Cc2ccccc2)s1,0.4% (inactive)
8,Cn1nccc1C(=O)NC1CCCc2c1cnn2-c1ccccc1F (centres undefined),102% (active)
9,Cc1cc(NC(=O)OC(C)C)ccc1-c1ccc(NC(=O)OC(C)C)cc1C,0.8% (inactive)
10,CSc1sc(C(=O)NNC(=O)c2ccc(Cl)cc2)c2c1C=CCC2,3% (inactive)
11,Cc1nc2c(OCc3ccc(Cl)cc3Cl)cccn2c1N(C)CC1CC1,82.3% (active)
12,CC(C)OCCCNc1ncnc2c1[nH]c1ccc(F)cc12,88.4% (active)
13,CCOC(=O)N1CCN(C(=O)c2ccc(CN(c3ccc(C)c(C)c3)S(C)(=O)=O)cc2)CC1,5.2% (inactive)
14,CCN1CCC(O)(/C=C/c2ccc(C)cc2)C(C(=O)/C=C/c2ccc(C)cc2)C1 (centres undefined),58.4% (active)
15,Cc1c(C(=O)OC(C)C)sc(NC(=O)c2cccnc2)c1C#N,67.6% (active)
16,C=CCNC(=O)CCCOc1cccc(C)c1,1.5% (inactive)
17,CC(=O)c1c(C)oc2ccc(NS(=O)(=O)c3ccccc3)cc12,-0.4% (inactive)
18,O=C(Nc1ccc2c(c1)OCCO2)c1ccc(Cl)c(S(=O)(=O)N2CCCCC2)c1,9% (inactive)
19,Cc1cc(C)c2c(Cn3ccnc3)cc(=O)oc2c1,-1.5% (inactive)
20,Cc1nc2ccccc2cc1OCc1ccc(F)cc1,97.1% (active)
21,C[C@H](NS(=O)(=O)c1ccc(Cl)cc1)C(=O)OCC(=O)N1CCOCC1,1.4% (inactive)
22,Cc1noc(C)c1S(=O)(=O)Nc1cc(C(F)(F)F)ccc1N1CCOCC1,4.6% (inactive)
23,COc1cccc(NC(=O)CSc2nnc(-c3cccnc3)o2)c1,-1.2% (inactive)
24,COc1ccc(/C=C(/CC(=O)Nc2ccc(C)cc2)c2nc3ccccc3s2)cc1,52.2% (active)

row,Compound,inhibition
1,N#CC1=C(N)Oc2cc(N)ccc2C1c1ccccc1 (centres undefined),-0.1% (inactive)
2,COCC(C)n1c(C)cc(C(=O)CSc2cc(C)c3ccccc3n2)c1C (centres undefined),3.2% (inactive)
3,COc1cc(OC)cc(C(=O)NCC(=O)OCc2csc(-c3ccccc3)n2)c1,-4.3% (inactive)
4,Cc1ccc(C)c(NC(=O)COC(=O)c2nn(C)c(=O)c3ccccc23)c1,1.4% (inactive)
5,CN(C)CCCN1C(=O)CSC1c1ccc([N+](=O)[O-])cc1 (centres undefined),-0.2% (inactive)
6,CC(=O)Nc1ccc(CC#N)cc1,2.1% (inactive)
7,O=C(Nc1ccc(C2CC2(Cl)Cl)cc1)c1cccc([N+](=O)[O-])c1 (centres undefined),77.1% (active)
8,O=C1CCC(C(=O)OCC(=O)Nc2ccc(OC(F)F)cc2)=NN1,-0.6% (inactive)
9,O=C(O)C(CCc1ccccn1)c1ccccc1 (centres undefined),0.6% (inactive)
10,CCOc1cc(CNn2c(C)nnc2SCC(=O)NC(C)(C)C)ccc1OCC(=O)NC(C)(C)C,-1.3% (inactive)
11,O=C(NC(=S)NC1CCS(=O)(=O)C1)c1cccc([N+](=O)[O-])c1 (centres undefined),-0.7% (inactive)
12,CC(NCC(=O)Nc1cc(Cl)cc(Cl)c1)c1ccccc1 (centres undefined),3.1% (inactive)
13,Cc1ccc(-c2cc(C(=O)NCc3cn(C)nc3C)c3cc(Br)ccc3n2)cc1,1.7% (inactive)
14,COc1ccc(CC(=O)Nc2nc(-c3ccc(F)c(F)c3)cs2)cc1OC,108% (active)
15,c1ccc(C(=NNc2nc3ccccc3s2)c2ccccn2)cc1,0.3% (inactive)
16,CN(C)c1nc2n(c(=O)n1)CCO2,-0.8% (inactive)
17,O=C(Nc1cccc(Cl)c1)Nc1ccccc1NS(=O)(=O)c1cccs1,87.7% (active)
18,S=C(Nc1cccc(Br)c1)N1CCn2cccc2C1c1cccnc1 (centres undefined),63.5% (active)
19,Cc1cc(C)c2nc(NC(=O)C3CCCO3)sc2c1 (centres undefined),-9.1% (inactive)
20,Cc1[nH]c2ccccc2c1-c1ccc(Cl)nn1,-1% (inactive)
21,COc1ccc(NS(=O)(=O)c2ccc(NC(=S)NC(=O)CC(C)C)cc2)cc1,0.5% (inactive)
22,Cc1ccccc1C1CC(c2cccs2)=NN1S(C)(=O)=O (centres undefined),-0.3% (inactive)
23,Cc1cccc(NC(=O)NC2(C)CCS(=O)(=O)C2)c1 (centres undefined),-3.1% (inactive)
24,O=C(Nc1cccc(Cl)c1)c1cncn1-c1ccc(F)cc1,-1.7% (inactive)

row,Compound,inhibition
1,O=C(CN1CCN(c2ccccc2O)CC1)NC(=O)NCc1ccccc1,1.2% (inactive)
2,CCCC(=O)N1CCC1(C)C(=O)Nc1ccc(-n2cncn2)cc1 (centres undefined),-1.3% (inactive)
3,Cc1cc(C(=O)OCC(=O)Nc2nnc(C(C)C)s2)c2ccccc2n1,22.9% (inactive)
4,COc1cccc(C(NC(C)=O)c2nc(-c3cnc4ccccc4c3)cs2)c1 (centres undefined),0.4% (inactive)
5,CC(C)(C)c1cc[n+](-c2[nH]c(=O)sc2/C=N/N=C(\[O-])c2ccccc2)cc1,-1.9% (inactive)
6,Cn1c(SCC(=O)N/N=C/c2ccc(O)c(O)c2)nc2ccccc21,2.9% (inactive)
7,COCCn1c(CN(Cc2ccccc2)Cc2ccccc2)nc2c1c(=O)n(C)c(=O)n2C,0.9% (inactive)
8,COc1ccc(-n2c(C)cc(C(=O)CSc3nnc(-c4cccs4)o3)c2C)cc1,91% (active)
9,O=C(NCCCn1ccnc1)C(=O)c1cn(CC(=O)N2CCCCCC2)c2ccccc12,0% (inactive)
10,Oc1c(Br)cccc1/C=N/Nc1c(F)c(F)c(F)c(F)c1F,102% (active)
11,Cc1cc([N+](=O)[O-])c(NC2CCCCC2)c([N+](=O)[O-])c1,0.6% (inactive)
12,Cc1ccc(NC(=O)COc2ccc(-n3ccnc3)cc2)cc1Cl,83.4% (active)
13,COCCNc1nc(NCc2ccc(NC(C)=O)cc2)c2sccc2n1,-1.4% (inactive)
14,O=C(Nc1nnc(SCc2c(Cl)cccc2Cl)s1)C1CCCO1 (centres undefined),-1.4% (inactive)
15,COc1cccc(N(Cc2nnc3n2CCCCC3)C(=O)Nc2ccccc2F)c1,0.7% (inactive)
16,CCN1N=C(c2ccccc2)CCC1=O,-2.4% (inactive)
17,COC(=O)[C@@]12C[C@@H](CC(=O)NCc3cccc(C(F)(F)F)c3)C(=O)N(Cc3ccco3)C1=CCC(C)(C)C2,-0.5% (inactive)
18,CNC(=O)c1ccsc1NC(=O)c1ccc(S(=O)(=O)N2CCc3ccccc32)cc1,0.6% (inactive)
19,O=C(COC(=O)CNC(=O)c1ccco1)Nc1ccc(F)cc1,-1.2% (inactive)
20,CCOC(=O)c1ccc(NC(=O)Cn2cnc3cc(C)c(C)cc32)cc1,96.9% (active)
21,COc1ccc(C(O)c2nc(-c3ccc4c(c3)OCO4)cs2)cc1 (centres undefined),2.5% (inactive)
22,COCCn1c(SCC(=O)Nc2cc(OC)ccc2OC)nc2c(c1=O)SC(C)C2 (centres undefined),1.2% (inactive)
23,Cc1ccc(NC(=O)C(=O)NCC2CCN(C(=O)c3cccc([N+](=O)[O-])c3)CC2)cc1,-2.2% (inactive)
24,C[C@H]1CN([C@@H](C)CO)C(=O)CCCn2cc(nn2)CO[C@@H]1CN(C)S(=O)(=O)c1ccccc1C#N,-0.4% (inactive)

row,Compound,inhibition
1,COc1ccccc1CNC(=O)CCCNS(=O)(=O)c1cccc2nsnc12,-0.6% (inactive)
2,COCCn1c(CN2CCC(Cc3ccccc3)CC2)nc2c1c(=O)n(C)c(=O)n2C,83.7% (active)
3,CCc1cc2c(SCC(=O)Nc3ncc(Cl)c(C)c3Cl)ncnc2s1,46.1% (inactive)
4,O=C(Nc1ccccc1)Nc1nnc(COc2ccccc2F)s1,69.5% (active)
5,O=C(NCc1cc(C(F)(F)F)cc(C(F)(F)F)c1)C1CC(c2cccc(F)c2)=NO1 (centres undefined),2% (inactive)
6,C/C(CC(=O)Nc1cccc(C(F)(F)F)c1)=N\NC(=O)C(=O)NCC(C)C,-0.9% (inactive)
7,O=C(Nc1cccc(Br)c1)C1CC(=O)N(C2CCCC2)C1 (centres undefined),-0.1% (inactive)
8,CCOc1ccc(NC(=O)c2ccc(NC(=O)COC(=O)c3ccc(NC(=O)CC#N)cc3)cc2)cc1,0.5% (inactive)
9,COCCNC(=O)Nc1ccc2nc(-c3ccco3)c(-c3ccco3)nc2c1,0.5% (inactive)
10,COc1ccc(OCC(O)CNC(=O)Nc2ccc(Cl)cc2)cc1 (centres undefined),6.8% (inactive)
11,COc1cc(C)ccc1OCC(=O)OCC(=O)c1ccc[nH]1,0.5% (inactive)
12,COc1cc(NC(=O)c2[nH]cnc2C(N)=O)cc(C(=O)Nc2cccc(C(F)(F)F)c2)c1,0% (inactive)
13,O=C(NCCc1ccccc1)C1CC1,-0.4% (inactive)
14,COc1ccc(C)cc1S(=O)(=O)N(CC(=O)Nc1cccc([N+](=O)[O-])c1)c1ccc(C)cc1,0.7% (inactive)
15,Cc1nc(-c2ccc(F)cc2)c(CC(=O)Nc2cc(S(=O)(=O)N3CCCCC3)ccc2C)s1,-0.4% (inactive)
16,O=C(CSc1ccccc1)Nc1nnc(/C=C/c2ccccc2)s1,2.2% (inactive)
17,CC(C)CC(COCc1ccc(Cl)cc1)N1CCN(C(=O)c2ccc(C(F)(F)F)cc2)CCC1=O (centres undefined),-1.6% (inactive)
18,CN(CC(=O)Nc1ccc(OC(F)(F)F)cc1)C(=O)C1CCC1,-0.8% (inactive)
19,CC1(C(=O)O)CCC(C(=O)Nc2ccc(Cl)c(Cl)c2)C1(C)C (centres undefined),3.1% (inactive)
20,Cc1cc(C)nc(NS(=O)(=O)c2ccc(N/C=C\C(=O)c3cccs3)cc2)n1,-0.9% (inactive)
21,COc1cc(NC(=O)c2ccccc2NS(=O)(=O)c2ccc(Cl)s2)cc(OC)c1,67% (active)
22,Cc1ccc2c(c1)C1CN(C)CCC1N2S(=O)(=O)c1ccc(Oc2ccc([N+](=O)[O-])cc2)cc1 (centres undefined),83.1% (active)
